About 83,000 compounds went through this panel and 20% of them were active in at least one assay; those are over-represented in the sample as a whole.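 Single-concentration screen, 48 h exposure, 96-well plates. Endpoint: percent growth. Below 10 = active.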 A number with no mark means an inactive call. Active and inactive are the calls of the source.

This experiment deals with RXF 393 renal. The experiment is described as follows: NCI-60 one-dose screen, 48 h (100 = growth as untreated, 0 = no growth, -100 = all killed). To be noted: 10 µM unless noted.
As for `Clc1nnc2c3ccccc3ccn12`, the growth is 97.6%. Regarding `COc1ccc(-c2nn(C(=O)NCCN(C)C)cc2-c2ccncc2)cc1Cl`, the growth is 44.6%. In the case of `CCN1C(=O)N(CC)C2C1NN=c1s/c(=C\c3ccco3)c(=O)n12` (centres undefined) it was -2.28% (active); in that of `CC(C)N(C(=S)SSC(=S)N(C(C)C)C(C)C)C(C)C`, 120%; in that of `CC(C)=CC[C@@H]1CC2(CC=C(C)C)C(=O)C(OC3(C(=O)c4ccccc4)C(=O)C4(CC=C(C)C)C[C@@H](CC=C(C)C)C(C)(C)C(CC=C(C)C)(C4=O)C3=O)(C(=O)c3ccccc3)C(=O)C(CC=C(C)C)(C2=O)C1(C)C` (some centres undefined), 4.28% (active).

Take `CCCCCCCCCCCCCCCC1=NCCN1`: the growth is 60.6%. With `COc1cc([N+](=O)[O-])cc(OC)c1OC`, the growth is 124%.

With `NNC(=O)CSc1nc2scc(-c3ccccc3)c2c(=O)n1-c1ccccc1`, the growth is -50.2% (active). In the case of `C=CCN(CC#N)CC=C` it was 112%; in that of `CCOC(=O)Cn1c(-c2nonc2NC(=O)c2ccccc2F)nc2ccccc21`, 64.7%; in that of `CCCCCCCOc1cccc(/C=C2\N=C3SCCCN3C2=O)c1`, 116%. In the case of `Cc1c2c(cc3c1[nH]c1ccccc13)C=NCC2` it was 84.9%. In the case of `COc1cc(OC)c(Cl)cc1N` it was 110%; in that of `CS(=O)(=O)c1ccc(C(=O)Nc2ccc(Cl)c(-c3ccccn3)c2)c(Cl)c1`, -52.9% (active).

On to `Cc1cc([N+](=O)[O-])c(C)cc1N`, for which the growth was 105%. In the case of `COc1cnc2c(c1)C(=O)c1c-2n(CCCN2CCNCC2)c(=O)c2cc(Cl)ccc12` it was -1.72% (active); in that of `COc1cc(/C=C2\CN(C(=O)OC(C)(C)C)C/C(=C\c3ccc(O)c(OC)c3)C2=O)ccc1O`, 102%; in that of `CCN1C(=O)C(C)C=C(C)C=C1C` (centres undefined), 106%. Regarding `COCc1nc(NS(=O)(=O)c2ccc(N)cc2)nc(C)c1Br`, the growth was 101%. For `O=c1c2cc(Br)cc(Br)c2nc(-c2ccc(Cl)cc2)n1/N=C\c1ccccc1F`, the growth was 72.9%.

For the molecule `CCCCCCCCCCCCCC1=NC(C)(C)CN1C(C)C`, the growth is -65.9% (active).

As to `CCC(=O)OCc1ccc(OC)cc1`, the growth was 118%. As for `Fc1ccc(-c2cnc3nonc3n2)c(F)c1`, the growth is 111%. Turning to `O=S(=O)(Nc1ccc2ccccc2c1)N1CCCCC1`, the growth is 68.3%. For the molecule `CCn1c(Cc2ccccc2Nc2c(Cl)cccc2Cl)nnc1SCC(=O)Nc1cccc(OC)c1`, the growth is 90%. Regarding `CCN(CC)CC(=O)Nc1c(C)ccc(N)c1C`, the growth was 116%.

As for `C=C1C[C@@]2(C)C(CC[C@]3(C)C2CC=C2C4CC(C)(C)C[C@@H](OC(=O)/C(C)=C\C)[C@]4(C(=O)O)CC[C@]23C)C(C)(C)C1=O` (some centres undefined), the growth is -75.6% (active). In the case of `C=C1C(=O)O[C@H]2[C@H]1CC/C(COC(=O)NCc1cccc(OC)c1)=C\CC[C@@]1(C)O[C@@H]21`, the growth was -57.1% (active).

In the case of `CCCCOc1nc2ccccc2cc1/C=C/c1cc(/C=C/c2cc3ccccc3nc2OCCCC)n(-c2ccccc2)n1`, the growth is 106%.

On to `CCCCc1nc(Cl)c(C2CC(c3ccc(S(N)(=O)=O)cc3)=NN2c2cc(Cl)cc(Cl)c2)[nH]1` (centres undefined), for which the growth was 48.4%. Regarding `O=C(N/N=C\c1cc(Br)ccc1O)c1ccncc1`, the growth is 54.9%.

Turning to `CC(C)C/C=C/C=C/C(=O)N[C@@H](CC(N)=O)C(=O)N[C@@H]1C(=O)N[C@H](c2ccc(O)cc2)C(=O)N[C@H](CCCN)C(=O)N[C@H]([C@@H](C)O)C(=O)N[C@H](c2ccc(O)cc2)C(=O)N[C@H](c2ccc(O)cc2)C(=O)N[C@H]([C@H](C)O)C(=O)N[C@H](Cc2ccccc2)C(=O)N[C@H](CCCN)C(=O)N[C@H](c2ccc(O[C@H]3O[C@@H](CO)[C@@H](O)[C@@H](O)[C@H]3O[C@@H]3O[C@H](CO)[C@H](O)[C@H](O)[C@@H]3O)cc2)C(=O)N[C@H]([C@H](C)O)C(=O)N[C@H](c2ccc(O)cc2)C(=O)NCC(=O)N[C@H](CC(C)C)C(=O)N[C@H](C)C(=O)N[C@H](c2ccc(O)c(Cl)c2)C(=O)O[C@@H]1C(N)=O`, the growth is 44.9%.

For the molecule `CN(C)c1ccc(/C=C\c2cccc[n+]2C)cc1`, the growth is 86.6%.

As for `COC(=O)CSc1ccc(Cl)cc1`, the growth is 136%.

As for `S=C(S)Oc1cccc2cccnc12`, the growth was 119%. In the case of `O=C1NN(C(=O)c2ccccc2)C(c2ccc(Cl)c(Cl)c2)=C/C1=C\c1ccccc1[N+](=O)[O-]`, the growth is 7.22% [6.75 µM] (active). As to `CCOC(=O)Nc1ccc2nc(Sc3ccc(Cl)cc3)sc2c1`, the growth was 36.8%. Take `COc1cc(C2CC(c3cccc(Nc4ccnc5cc(Cl)ccc45)c3)=NN2C=O)cc(OC)c1OC` (centres undefined): the growth was -25.1% (active). For `c1cn2cc(-c3ccc4ncn(C5CCCCC5)c4c3)nc(-c3ccc4c(c3)ncn4C3CCCCC3)c2n1`, the growth is -89.1% (active).

Values taken from PubChem BioAssay (NCI).
